Here are results for 6 compounds from PubChem BioAssay.

The source made the active and inactive calls.

Assay [1] has as its system Plasmodium falciparum Sir2 (PF13_0152, Sir2A). The assay can be described thus: Plasmodium falciparum Sir2A binding compounds – biochemical, small-molecule microarray, 635 nm fluorescence, primary screen (AID 1098).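 Note: score merges spot fluorescence intensity with its signal-to-noise ratio.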 To be noted: fluorescence 635 nm, higher = more signal.
Assay [2] is described as follows: probe aDKK1 binding to arrayed compounds – biochemical, biotinylated probe, 635/667 nm fluorescence, primary screen (AID 1099).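 Note: score merges 667nm spot fluorescence with signal to noise across triplicate slides.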 The conditions noted are these: small-molecule microarray, higher = more signal.
Assay [3] is described as follows: probe aCHRDL2 binding to arrayed compounds – biochemical, biotinylated probe, 635/667 nm fluorescence, primary screen (AID 1100). To be noted: small-molecule microarray, higher = more signal.
Assay [4] is described as follows: change in splice reporter luminescence, either direction, cell-based, HEK293, spliceosome inhibition project, primary screen (AID 1101).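 Note: HEK293 cells carrying a splicing-competent luciferase reporter gene; test concentration not given here.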 The conditions noted are these: HEK293 splicing luciferase reporter, 24 h, higher = more signal, called active from +8 up or from −8 down.
The target of assay [5] is Fibroblast growth factor 10 (Homo sapiens) (UniProt O15520). Briefly: compounds binding fibroblast growth factor 10 – biochemical, small-molecule microarray, 635 nm fluorescence, primary screen (AID 1102). To be noted: FGF10 binding, fluorescence 635 nm, higher = more signal.
Assay [6] concerns glycogen synthase kinase-3 (GSK3A per assay name; protocol says GSK3B). The assay can be described thus: compounds binding glycogen synthase kinase-3 – biochemical, small-molecule microarray, 635 nm fluorescence, GSK3A, primary screen (AID 1103). Note: the record names both GSK3A and GSK3B. The conditions noted are these: fluorescence 635 nm, higher = more signal.
In assay [7] the target is Epidermal growth factor receptor (Homo sapiens) (UniProt P00533). Briefly: compounds binding epidermal growth factor receptor – biochemical, small-molecule microarray, 635 nm fluorescence, primary screen (AID 1104).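 Note: score merges 667 nm emission intensity with spot signal to noise over triplicate slides.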 To be noted: EGFR binding, higher = more signal.
In assay [8] the target is Follistatin-related protein 3 (Homo sapiens) (UniProt O95633). The assay can be described thus: compounds binding follistatin-related protein 3 – biochemical, small-molecule microarray, 635 nm fluorescence, primary screen (AID 1105).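 Note: score merges emission near 667 nm and signal to noise per printed spot across three slides.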 The conditions noted are these: FSTL3 binding, higher = more signal.
In assay [9] the target is Dickkopf-related protein 1 (Homo sapiens) (UniProt O94907). The assay can be described thus: small molecules binding DKK1 protein – biochemical, small-molecule microarray, 635 nm fluorescence scan, primary screen (AID 1106).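 Note: score merges emission near 667 nm with signal to noise over three replicate slides.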 To be noted: higher = more signal.
Assay [10] relates to Inhibin beta A chain (activin A). The assay can be described thus: small molecules binding activin A – biochemical, small-molecule microarray, 635 nm fluorescence scan, primary screen (AID 1107).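 Note: mouse activin A protein probed at 4.33 µg/mL on printed slides; score merges bound-protein fluorescence near 667 nm with spot signal-to-noise.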 To be noted: INHBA, higher = more signal.
In assay [11] the test system is Human papillomavirus type 1a protein E7 (residues 44-93). The assay can be described thus: small molecules binding HPV E7 44-93 – biochemical, small-molecule microarray, residues 44-93, 635 nm fluorescence, primary screen (AID 1108).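 Note: E7 fragment applied at 1 µg/mL in TBST for 1 h at 4 C; score combines spot fluorescence with its signal to noise ratio.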 To be noted: fluorescence 635 nm, higher = more signal.
Assay [12] in a line: hepatitis C replication reporter changes, two-sided – Huh7 cells, luciferase reporter, HCV replication inhibitor project, primary screen (AID 1109).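 Note: huh7 hepatoma cells harbouring a luciferase neomycin HCV replicon reporter; luciferase luminescence as measure of HCV replicon replication; test concentration not given here.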 To be noted: Huh7 HCV replicon luciferase reporter, 48 h; higher = more signal.
The target of assay [13] is Left-right determination factor 2 (Homo sapiens) (UniProt O00292). Briefly: small molecules binding LEFTY2 protein – biochemical, small-molecule microarray, 635 nm fluorescence scan, primary screen (AID 1110). The conditions noted are these: higher = more signal.
Assay [14] addresses Calmodulin-1 (Homo sapiens) (UniProt P0DP23). Briefly: small molecules binding calmodulin-1 with EGTA – biochemical, small-molecule microarray, Cy5-labelled CALM1, profiling panel (AID 1111).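 Note: labelled calmodulin applied in Tris saline Tween buffer holding calcium plus EGTA and DTT.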 To be noted: Cy5-CALM1 binding fluorescence, higher = more signal.
Assay [15] shares this target. The assay can be described thus: small molecules binding Ca-loaded calmodulin-1 – biochemical, small-molecule microarray, Cy5-labelled CALM1, plus calcium, artefact control for SMM control-protein annotation, profiling panel (AID 1112).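 Note: score merges spot fluorescence with signal to noise from triplicate slides.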 The conditions noted are these: Cy5-CALM1 binding fluorescence, higher = more signal.
Assay [16] is described as follows: probe aWnt5a binding to arrayed compounds – biochemical, biotinylated probe, 635/667 nm fluorescence, primary screen (AID 1113).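 Note: score merges 667 nm fluorescence intensity with signal-to-noise per printed feature.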 The conditions noted are these: small-molecule microarray, higher = more signal.
Assay [17] is described as follows: probe aShh binding to arrayed compounds – biochemical, biotinylated probe, 635/667 nm fluorescence, primary screen (AID 1114).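 Note: probe is biotin-labelled aShh protein from a stem cell growth factor screen; measures binding of labelled protein to compounds printed on the slide; score merges feature fluorescence at 667 nm with signal-to-noise.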 The conditions noted are these: small-molecule microarray, higher = more signal.
The nature of assay [18]: probe aNog binding to arrayed compounds – biochemical, biotinylated probe, 635/667 nm fluorescence, primary screen (AID 1115).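 Note: probe is biotinylated aNog protein used at 0.15 µg/mL for 1 h at 4 C; z-score combines 667 nm fluorescence of each spot with its signal to noise.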 To be noted: small-molecule microarray, higher = more signal.
Assay [19] deals with Torsin-1A-interacting protein 1 (Homo sapiens) (UniProt Q5JTV8). Briefly: compound microarray binding of lysate hLAP1 – cell lysate, small-molecule microarray, COS7 lysate, 635/667 nm fluorescence, primary screen (AID 1116). The conditions noted are these: 635 nm fluorescence, higher = more signal.
Assay [20] deals with Alpha-bungarotoxin (Bungarus multicinctus) (UniProt P60615). Briefly: compounds binding labelled alpha-BTX control protein – biochemical, small-molecule microarray, Alexa647 label, 635/667 nm fluorescence, artefact control for SMM control protein annotation, profiling panel (AID 1117). The conditions noted are these: alpha-BTX-A647 binding fluorescence, higher = more signal.
Sequence of Alpha-bungarotoxin (Bungarus multicinctus) (P60615 whole entry, looked up): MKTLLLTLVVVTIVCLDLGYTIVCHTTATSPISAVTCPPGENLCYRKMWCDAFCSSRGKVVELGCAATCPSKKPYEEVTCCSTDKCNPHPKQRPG

Sequence of Fibroblast growth factor 10 (Homo sapiens) (O15520 whole entry, looked up): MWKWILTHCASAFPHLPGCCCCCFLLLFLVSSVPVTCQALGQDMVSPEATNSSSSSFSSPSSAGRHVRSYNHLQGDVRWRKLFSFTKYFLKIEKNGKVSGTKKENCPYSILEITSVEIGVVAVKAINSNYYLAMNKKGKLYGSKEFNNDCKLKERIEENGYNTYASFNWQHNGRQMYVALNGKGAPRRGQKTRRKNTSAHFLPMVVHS
Sequence of Torsin-1A-interacting protein 1 (Homo sapiens) (Q5JTV8 whole entry, looked up): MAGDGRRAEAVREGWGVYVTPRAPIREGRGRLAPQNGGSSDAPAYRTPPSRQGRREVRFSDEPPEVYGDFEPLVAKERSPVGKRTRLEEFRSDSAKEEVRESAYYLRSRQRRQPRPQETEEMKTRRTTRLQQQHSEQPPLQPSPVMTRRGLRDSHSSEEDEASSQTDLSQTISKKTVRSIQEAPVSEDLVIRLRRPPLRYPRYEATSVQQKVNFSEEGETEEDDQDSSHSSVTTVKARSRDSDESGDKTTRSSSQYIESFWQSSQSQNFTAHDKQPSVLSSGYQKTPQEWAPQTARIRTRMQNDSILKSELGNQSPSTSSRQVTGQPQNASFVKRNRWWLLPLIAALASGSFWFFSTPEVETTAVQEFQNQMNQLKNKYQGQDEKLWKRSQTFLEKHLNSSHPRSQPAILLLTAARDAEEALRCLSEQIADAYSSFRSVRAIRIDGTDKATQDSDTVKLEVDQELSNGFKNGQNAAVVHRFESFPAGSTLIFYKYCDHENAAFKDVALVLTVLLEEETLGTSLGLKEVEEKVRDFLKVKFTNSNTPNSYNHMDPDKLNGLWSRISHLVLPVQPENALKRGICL
Sequence of Left-right determination factor 2 (Homo sapiens) (O00292 whole entry, looked up): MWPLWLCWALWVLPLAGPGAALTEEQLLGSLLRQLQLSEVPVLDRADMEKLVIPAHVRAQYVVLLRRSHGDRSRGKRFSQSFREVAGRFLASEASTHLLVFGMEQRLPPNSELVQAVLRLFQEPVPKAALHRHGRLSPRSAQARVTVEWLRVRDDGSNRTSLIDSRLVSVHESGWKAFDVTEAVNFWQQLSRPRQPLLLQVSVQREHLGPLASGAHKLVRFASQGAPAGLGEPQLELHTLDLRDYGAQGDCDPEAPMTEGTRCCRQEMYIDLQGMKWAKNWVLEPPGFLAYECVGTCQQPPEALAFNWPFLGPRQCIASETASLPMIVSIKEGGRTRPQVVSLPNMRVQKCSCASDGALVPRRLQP
Sequence of Follistatin-related protein 3 (Homo sapiens) (O95633 whole entry, looked up): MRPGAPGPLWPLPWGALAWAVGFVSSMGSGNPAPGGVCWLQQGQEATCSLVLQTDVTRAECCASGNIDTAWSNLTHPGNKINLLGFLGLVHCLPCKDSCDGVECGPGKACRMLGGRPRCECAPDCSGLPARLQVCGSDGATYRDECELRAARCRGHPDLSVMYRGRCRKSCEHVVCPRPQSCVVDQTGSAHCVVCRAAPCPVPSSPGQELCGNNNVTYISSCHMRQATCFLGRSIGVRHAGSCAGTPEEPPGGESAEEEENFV
Sequence of Dickkopf-related protein 1 (Homo sapiens) (O94907 whole entry, looked up): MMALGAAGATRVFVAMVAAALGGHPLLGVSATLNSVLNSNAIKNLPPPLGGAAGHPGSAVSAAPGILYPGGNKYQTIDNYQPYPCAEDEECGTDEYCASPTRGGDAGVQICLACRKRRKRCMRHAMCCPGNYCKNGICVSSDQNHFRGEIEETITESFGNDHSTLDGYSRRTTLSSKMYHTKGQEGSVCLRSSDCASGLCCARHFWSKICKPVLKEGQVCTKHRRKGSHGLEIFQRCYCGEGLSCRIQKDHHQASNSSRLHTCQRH
Sequence of Epidermal growth factor receptor (Homo sapiens) (P00533 whole entry, looked up): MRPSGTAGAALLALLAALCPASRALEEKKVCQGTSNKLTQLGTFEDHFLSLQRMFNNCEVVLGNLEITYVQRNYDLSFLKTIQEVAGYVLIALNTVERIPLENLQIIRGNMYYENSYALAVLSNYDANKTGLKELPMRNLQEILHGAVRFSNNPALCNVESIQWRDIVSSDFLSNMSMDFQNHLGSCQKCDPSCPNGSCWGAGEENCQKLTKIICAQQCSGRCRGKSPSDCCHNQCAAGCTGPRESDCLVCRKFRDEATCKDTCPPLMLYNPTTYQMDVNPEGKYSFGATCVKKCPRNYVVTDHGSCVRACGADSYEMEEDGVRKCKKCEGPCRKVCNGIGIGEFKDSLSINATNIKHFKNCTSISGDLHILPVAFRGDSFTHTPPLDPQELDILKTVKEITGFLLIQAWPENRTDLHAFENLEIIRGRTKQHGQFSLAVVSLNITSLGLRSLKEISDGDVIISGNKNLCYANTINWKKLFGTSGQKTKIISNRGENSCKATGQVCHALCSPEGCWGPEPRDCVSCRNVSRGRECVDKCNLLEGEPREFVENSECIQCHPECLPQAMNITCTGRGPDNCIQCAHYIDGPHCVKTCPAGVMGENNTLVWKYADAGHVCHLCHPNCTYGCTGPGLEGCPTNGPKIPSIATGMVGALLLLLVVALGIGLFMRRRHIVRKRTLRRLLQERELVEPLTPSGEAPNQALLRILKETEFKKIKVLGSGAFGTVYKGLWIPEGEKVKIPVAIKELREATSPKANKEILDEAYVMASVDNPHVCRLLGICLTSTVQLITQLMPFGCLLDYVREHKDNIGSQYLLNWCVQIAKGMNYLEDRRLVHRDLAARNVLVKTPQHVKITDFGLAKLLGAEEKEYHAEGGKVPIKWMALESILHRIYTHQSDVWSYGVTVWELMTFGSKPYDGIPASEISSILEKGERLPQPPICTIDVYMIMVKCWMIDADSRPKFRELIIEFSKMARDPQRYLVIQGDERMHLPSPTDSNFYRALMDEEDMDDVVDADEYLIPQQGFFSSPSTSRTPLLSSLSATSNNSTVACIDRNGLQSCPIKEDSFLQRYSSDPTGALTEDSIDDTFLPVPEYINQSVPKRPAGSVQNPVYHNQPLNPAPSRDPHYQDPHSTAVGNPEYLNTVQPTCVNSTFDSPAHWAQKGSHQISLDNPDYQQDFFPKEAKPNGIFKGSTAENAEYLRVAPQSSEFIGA

As to `C=C[C@@H](COC(C)=O)NS(=O)(=O)c1ccc(Br)cc1`, the composite z-score in assay [1] is 0.549; in assay [2] it was -0.103; in assay [3], -0.0829; in assay [5], 0.172; in assay [6] it was 0.444; in assay [7], 0.118. The composite z-score in [8] was 0.412; in assay [9] it was 0.77; in assay [10], 0.361; in [11], 0.487; in assay [13], 0.219; in assay [14] it was -0.271. The composite z-score in assay [15] was -0.144; in [16], -0.0478; in [17], -0.0643; in assay [18] it was -0.538; in [19], -0.0651; in assay [20], 0.225. Besides, the z-score is 23.4 (active) in assay [4] and -0.178 in assay [12].

With `O=c1cccc(-c2ccc(C(F)(F)F)cc2)o1`, the composite z-score in [1] is -0.426; in [2], -0.0458; in assay [3], 0.239; in assay [5], -0.46; in assay [6], -0.762; in assay [7] it was -0.215. Moreover, the composite z-score was -0.936 in assay [8]; -0.572 in assay [9]; 0.339 in assay [10]; -1.57 in assay [11]; -0.534 in assay [13]; -0.271 in assay [14]. The composite z-score in [15] is 0.238; in assay [16], -0.0685; in [17], 0.163; in assay [18], -0.0446; in assay [19], -0.333; in [20], -0.364. For the same compound, the figures for the z-score in assay [4] and in [12] were 0.0423 (inactive) and 0.587, respectively.

As to `NCCCCCCNC(=O)[C@@H]1C[C@@H]2C(=O)N3CCC[C@H]3C(=O)N2[C@@H]1c1ccc(O)cc1`, the composite z-score in assay [1] came to 1.27; in [2], 0.0265; in [3], 0.0978; in assay [5], 1.01; in assay [6], 1.3; in assay [7] it was 0.235. Further, the composite z-score in assay [8] worked out at 0.318; in assay [9], 1.02; in assay [10] it was 0.123; in assay [11], 1.31; in [13], 1.31; in assay [14], 0.718. The composite z-score is 0.683 in assay [15]; 0.0049 in [16]; 0.0328 in assay [17]; -0.157 in assay [18]; 0.557 in assay [19]; 0.705 in assay [20]. Moreover, the z-score was 0.364 (inactive) in assay [4] and 0.808 in [12].

For `C[C@]1(C(=O)O)c2ccccc2C(=O)N(Cc2ccccc2)[C@H]1c1ccc(CO)cc1`, the composite z-score in assay [1] is 1.51; in [2] it was 0.44; in assay [3], 1.11; in assay [5], -1.97; in [6], -1.83; in assay [7] it was -1.63. Moreover, the composite z-score in assay [8] was -1.38; in assay [9] it was -1.64; in assay [10] it was 0.463; in assay [11], -0.633; in [13] it was -2.19; in assay [14] it was 0.139. Besides, the composite z-score in assay [15] is 1.2; in assay [16], -0.204; in [17], -0.291; in [18], 0.562; in assay [19] it was -0.0514; in assay [20] it was -1.04. Further, the z-score is -0.602 (inactive) in assay [4] and -0.413 in [12].

`COc1ccc([Si](C)(C)[C@H]2[C@H](CCO)O[C@@]3(C(=O)N(Cc4cccc(N5CCCCC5=O)c4)c4ccccc43)[C@@H]2C)cc1`: the composite z-score in assay [1] turned out to be 1.08; in assay [2], 0.176; in [3], 0.0883; in assay [5] it was 0.748; in assay [6], 0.845; in [7], 0.525. In addition, the composite z-score in assay [8] is 1.16; in assay [9], 0.82; in assay [10], 0.861; in assay [11], 1.25; in assay [13] it was 1; in assay [14], 0.557. The composite z-score is 0.388 in [15]; -0.0919 in assay [16]; 0.149 in assay [17]; 0.304 in [18]; 0.753 in [19]; 1.22 in assay [20]. Also, the z-score is -2.37 (inactive) in assay [4] and -5.07 in assay [12].

Consider `COc1ccc([Si](C)(C)[C@H]2[C@H](CC(=O)N3Cc4ccccc4C[C@H]3CO)O[C@@]3(C(=O)N(Cc4cccc(N5CCCCC5=O)c4)c4ccccc43)[C@@H]2C)cc1`, for which the composite z-score in assay [1] was 1.2; in assay [2] it was -0.205; in [3] it was -0.181; in [5] it was 1.14; in assay [6], 0.262; in assay [7] it was 0.795. Further, the composite z-score in assay [8] is 1.27; in assay [9], 1.12; in assay [10], 0.94; in assay [11], 0.551; in assay [13], 0.983; in assay [14], -0.226. For the same compound, the composite z-score is -0.48 in assay [15]; -0.043 in assay [16]; -0.0553 in [17]; -0.0206 in assay [18]; 0.547 in assay [19]; 0.244 in assay [20]. The z-score in assay [4] is -0.519 (inactive); in assay [12], -3.77.
